# This is part of a sample that, as a whole, favours compounds with a hit. Of some 83,000 tested, about 20% had one in any assay.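 Growth was measured after 48 h exposure to one concentration of compound in 96-well plates. Values under 10 count as active.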 Values without a mark were called inactive. Activity calls are given as the source filed them.
# How the values were obtained:
# Assay in all cases: NCI-60 one-dose screen, 48 h (100 = growth as untreated, 0 = no growth, -100 = all killed)
# Conditions in all cases: 10 µM unless noted
# RPMI-8226 leukemia = tested on: RPMI-8226 leukemia
# OVCAR-8 ovarian = tested on: OVCAR-8 ovarian
# OVCAR-5 ovarian = tested on: OVCAR-5 ovarian
# OVCAR-4 ovarian = tested on: OVCAR-4 ovarian
# SK-OV-3 ovarian = tested on: SK-OV-3 ovarian
# IGROV1 ovarian = tested on: IGROV1 ovarian
# OVCAR-3 ovarian = tested on: OVCAR-3 ovarian
# HS 578T breast = tested on: HS 578T breast
# NCI/ADR-RES ovarian = tested on: NCI/ADR-RES ovarian
# T-47D breast = tested on: T-47D breast
Compound,growth (RPMI-8226 leukemia),growth (OVCAR-8 ovarian),growth (OVCAR-5 ovarian),growth (OVCAR-4 ovarian),growth (SK-OV-3 ovarian),growth (IGROV1 ovarian),growth (OVCAR-3 ovarian),growth (HS 578T breast),growth (NCI/ADR-RES ovarian),growth (T-47D breast)
COc1cc2c(-c3nc4cc(Cl)c(F)cc4s3)cc(=O)oc2c(C)c1OC,-56% (active),-58.8% (active),-65.5% (active),-92.9% (active),-85% (active),-43.6% (active),-98.6% (active),-0.186% (active),-10% (active),-14.1% (active)
N#Cc1c(N)[nH]c(S)c1C#N,107%,101%,99.7%,109%,100%,107%,120%,104%,116%,89.3%
CNc1ccc(CSc2ccc(Cl)cc2)cc1,35.8%,103%,90.2%,85.6%,107%,81.9%,109%,123%,97%,80.3%
C[n+]1ccc(C#N)c2ccccc21,94.6%,111%,103%,64.7%,98.2%,70.5%,4.02% (active),108%,101%,88.8%
CC(=O)O[C@H]1C(=O)[C@@]2(C)C([C@H](OC(=O)c3ccccc3)[C@]3(O)C[C@H](OC(=O)[C@H](O)[C@@H](NC(=O)c4ccccc4)c4ccccc4)C(C)=C1C3(C)C)[C@]1(OC(C)=O)CO[C@@H]1C[C@@H]2O (stereo not given in full),3.77% (active),26.6%,27.2%,46.5%,18.1%,42%,-9.4% (active),14.9%,43.9%,47.3%
O=C(OC[C@H]1O[C@H](OC(=O)c2cc(O)c(O)c(OC(=O)c3cc(O)c(O)c(O)c3)c2)[C@H](OC(=O)c2cc(O)c(O)c(OC(=O)c3cc(O)c(O)c(O)c3)c2)[C@@H](OC(=O)c2cc(O)c(O)c(OC(=O)c3cc(O)c(O)c(O)c3)c2)[C@@H]1OC(=O)c1cc(O)c(O)c(OC(=O)c2cc(O)c(O)c(O)c2)c1)c1cc(O)c(O)c(OC(=O)c2cc(O)c(O)c(O)c2)c1,34.9%,30.2%,48.3%,37.8%,49.8%,29.8%,13.8%,66.1%,9.15% (active),33.2%
CC[C@@H]1OC(=O)[C@H](C)[C@@H](O[C@H]2C[C@@](C)(OC)[C@@H](O)[C@H](C)O2)[C@H](C)[C@@H](O[C@@H]2O[C@H](C)C[C@H](N(C)C)[C@H]2O)[C@](C)(O)C[C@@H](C)[C@@H]2N[C@@H](COCCOC)O[C@H]([C@H]2C)[C@]1(C)O,88.8%,102%,105%,106%,109%,108%,124%,115%,101%,105%
Cc1c(C(N)=O)sc2ncn(Cc3ccccc3)c(=O)c12,59.5%,110%,101%,111%,106%,2.39% (active),104%,67.7%,105%,98.1%
COc1ccc2[nH]cc(/C=C3/C(=O)Nc4ccc(Cl)cc43)c2c1,54%,52%,78.1%,51.5%,22.5%,54.4%,18.1%,31.9%,49.6%,61.9%
O=C1NCC(Nc2ccc(Br)cc2Cl)C(=O)N1 (stereo not given),110%,130%,100%,111%,105%,108%,114%,105%,107%,99.6%
CCC(CC)NCCCCCNc1cc(OC)cc2cccnc12,115%,93.5%,88.9%,32.1%,97.7%,111%,83.3%,91.2%,83.3%,73.8%
COC(=O)CCC1=C(C)/C(=C/c2[nH]c(-c3ccc[nH]3)cc2OC)N=C1C,-57% (active),10%,35%,23.4%,40%,25.9%,-56.9% (active),1.28% (active),14.8%,-36% (active)
COc1ccc(C2=NN(C(C)=O)C(c3cc(OC)c(OC)c(OC)c3)C2)cc1 (stereo not given),93.9%,108%,111%,112%,108%,92.8%,88.6%,244%,83%,92.1%

# From PubChem BioAssay (NCI)
